High-throughput results (PubChem BioAssay)
Only some compounds are listed: those with a hit (about 3.5% of all), similar ones and a draw of the others.
Tau ThT inhib – blocks human tau fibril formation measured by thioflavin T | actives 2.1% (n = 270,000) | P10636 | AID 1460 | recombinant tau K18 P301L, heparin-induced fibrillization, ThT fluorescence | Potency, µM (highest dose often 57.4 µM), without a hit: at the top dose activity, negative = inhibition, actives largely listed as inhibitors; also: nearly all actives have a fitted effect of over 55% in size
Target sequence (P10636 561-689 P618L limits assumed): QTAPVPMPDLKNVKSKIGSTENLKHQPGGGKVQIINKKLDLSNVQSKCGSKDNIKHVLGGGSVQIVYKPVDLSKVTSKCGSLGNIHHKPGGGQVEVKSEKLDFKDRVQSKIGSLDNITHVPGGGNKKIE
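In this qHTS, human K18 P301L tau is incubated with compound and heparin for 6 hr at 37 C, and Thioflavin T fluorescence then reports fibril load.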
TRb SRC2 PPI – inhibitors of human thyroid hormone receptor beta-SRC2 interaction | TRbeta-SRC2 peptide binding, fluorescence polarization; receptor liganded with 1 µM T3 | actives 0.065% (n = 280,000) | AID 1469 | P10828 | Potency, µM (top dose mostly 106 µM), for the others: top-dose activity change, negative = inhibition, actives largely listed as inhibitors;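 also: plate controls were bound peptide for no effect and peptide without receptor for full effect; nearly all actives have a fitted effect of over 50% in size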
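Each compound concentration gave % activity, normalized to unbound and bound Texas Red SRC2 controls, from polarization read after 5 hr ambient incubation with T3-loaded human TRb LBD.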
Tau fibril FP – inhibitors of human tau fibril formation; P10636; K18 P301L tau heparin fibrillization, Alexa594 FP, 6 h; Potency, µM (top dose mostly 57.7 µM), for the others: at the top dose activity, negative = inhibition, hits mostly inhibitors; actives 0.39% (n = 280,000); AID 1468; also: nearly all actives have a fitted effect of over 55% in size
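Human K18 P301L fragment (15 uM unlabeled plus 0.24 uM Alexa 594-labeled) in 100 mM sodium acetate pH 7 with compound, aggregation induced by 20 uM heparin for 6 hr at 37 C. ThT (30 uM) added for 1 hr, then Alexa 594 FP read.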
JMJD2E inh – inhibitors of human JMJD2E histone demethylase | JMJD2E catalytic domain, FDH-coupled NADH fluorescence (FDH is formaldehyde dehydrogenase) | Potency, µM (titrated, usually from 57.1 µM), for the others: at the highest dose activity change, negative = inhibition, hits mostly inhibitors | actives 1.6% (n = 230,000); active = well fitted inhibition curve with a large enough effect, not every such curve was filed as active; inconclusive = small, poorly fitted or top-dose-only effect, or another doubt; inactive = no such curve, though single readings can be large or run the other way;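 also: 0% = wells with enzyme and -100% = buffer wells without enzyme; nearly all actives have a fitted effect of over 50% in size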
Target sequence (B2RXH2 1-337 limits assumed): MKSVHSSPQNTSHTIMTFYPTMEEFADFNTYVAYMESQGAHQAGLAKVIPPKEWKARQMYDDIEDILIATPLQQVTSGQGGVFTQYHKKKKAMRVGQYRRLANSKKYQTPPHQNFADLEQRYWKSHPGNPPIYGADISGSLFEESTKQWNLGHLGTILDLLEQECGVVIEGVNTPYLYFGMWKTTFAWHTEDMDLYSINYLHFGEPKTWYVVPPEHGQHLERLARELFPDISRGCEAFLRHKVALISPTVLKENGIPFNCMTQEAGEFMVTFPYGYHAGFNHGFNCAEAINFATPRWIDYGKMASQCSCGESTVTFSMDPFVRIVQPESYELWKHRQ
TR SRC2 fluor cs – alters Texas Red total fluorescence, flagging assay interference; Potency, µM (highest dose often 106 µM), for inactives: top-dose fluorescence change, negative = quenching; AID 1479; actives 0.29% (n = 280,000); TRb/SRC2 Texas Red total fluorescence interference; active = well fitted curve in either direction with a large enough effect; inconclusive = small, poorly fitted or top-dose-only effect
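Human TRb ligand-binding domain at 0.6 uM with 20 nM Texas Red SRC2 peptide in Tris buffer containing 1 uM T3 and 5% DMSO, incubated with compound 5 h at ambient temperature. Total fluorescence (555/632 nm) calculated as parallel + 2 × perpendicular.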
Tau fluor counter – counter-screen for tau fibril formation inhibitors. tau K18 P301L (four-repeat tau fragment) Alexa594 fluorescence, heparin fibrillization. Potency, µM (series often up to 57.7 µM), for the others: top-dose activity change, negative = decrease. actives 0.93% (n = 280,000). AID 1463; also: nearly all actives have a fitted effect of over 55% in size
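Human K18 P301L tau (15 uM unlabeled plus 0.24 uM Alexa 594-labeled, final) in 100 mM sodium acetate pH 7 was mixed with compound and 20 uM heparin and incubated 6 hr at 37 C.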
Starred values were filed as active, the others as inactive; ? = inconclusive; . = no result shown; [ ] = dose if it differs, or a comment. Unless noted, calls follow the shape of the dose curve; as a rule, active = well fitted curve in the direction sought with a large enough effect; inconclusive = small, poorly fitted or top-dose-only effect, or another doubt; inactive = no such curve, though single readings can be large; an effect the other way counts as inactive or inconclusive. Unless noted, % is scaled to controls: 0 for no effect and ±100 for the full control effect; potency is read from the fitted curve at half-maximal effect.

SMILES | Tau ThT inhib | TRb SRC2 PPI | Tau fibril FP | JMJD2E inh | TR SRC2 fluor cs | Tau fluor counter
Cc1ccc(Nc2nc(C3CC3)cs2)cc1 | ? | 5% | 6% | -8% | 0% | ?
COc1ccccc1NC(=O)c1cc2cc(Br)ccc2cc1O | . | 11% | -6% | ? | -10% | 6.3µM*[quencher]
Cc1cccc(N/N=C(\C=N\N)C(=O)c2ccc(Br)cc2)c1 | 14µM* | -2% | ? | 3% | -3% | 11µM*[quencher]
O=C(Nc1cccc(Br)c1)Nc1nc2c(s1)CCCCCC2 | -8% | -2% | ? | . | -4% | 3.5µM*[quencher]
O=C(CNc1cccc2ccccc12)N/N=C/c1ccc(OC(=O)/C=C/c2ccco2)cc1 | ? | 9% | 2% | -2% | 3% | ?
C=CCOC(=O)C1=C(C)NC(SCC(=O)Nc2nccs2)=C(C#N)C1c1cccs1 (stereo unspecified) | ? | -9% | -14% | -19% | 1% | 16µM*[quencher]
COc1ccc(-c2nnc(SCC(=O)Nc3ccc(C(C)=O)cc3)nc2-c2ccc(OC)cc2)cc1 | ? | 2% | ? | . | -2% | ?
CCc1nc(Nc2ccccc2)c2oc3ccccc3c2n1 | -9% | -3% | -14% | ? | -3% | -27%
CC(C)(C)OC(=O)N1CCC(c2c(C(=O)Nc3cccc(C(F)(F)F)c3)cnn2-c2ccc(F)cc2F)CC1 | -3% | 3% | ? | . | -6% | -24%
C=CCNc1sc(C(=O)c2ccccc2)c(N)c1-c1nc2ccccc2s1 | -7% | -1% | -7% | -2% | 2% | -4%
FC(F)Oc1ccc(-c2csc(NNC3=NCCCCC3)n2)cc1 | 28µM* | -4% | ? | -4% | 1% | -29%
CCc1ccc(-n2c(SCc3c(C)noc3C)nnc2-c2ccncc2)cc1 | -15% | -10% | -9% | -1% | -6% | -9%
Cn1sc(NC(=O)c2ccc(Cl)cc2)nc1=O | 15% | -7% | 1% | 3% | 0% | 2%
Cc1ccc(-c2csc(N3N=C(c4ccccc4)/C(=C\c4ccc(N(C)C)cc4)C3=O)n2)cc1 | ? | ? | -2% | -5% | 40µM*[quencher] | ?
COc1cc(/C=N/NC(=O)C2=NNC(=O)C2C)ccc1O (stereo unspecified) | . | -2% | -3% | -13% | -12% | -23%
COc1ccc(NS(=O)(=O)c2cc(NC(=O)/C=C/c3cccs3)ccc2N2CCOCC2)cc1 | -9% | 1% | 4% | -21% | -9% | 16µM*[quencher]
O=C(Cc1cccs1)N1CCC(c2nc3c(nnn3Cc3ccc(F)cc3)c(=O)[nH]2)CC1 | -5% | -13% | 3% | 2% | 0% | 0%
O=c1c2c3c(sc2ncn1/N=C/c1ccncc1)CCCC3 | -12% | -2% | 11% | -9% | 0% | 6%
CCC(C(=O)Nc1cccc(C(=O)O)c1)c1ccccc1 (stereo unspecified) | -2% | -4% | 11% | 3% | 0% | -7%
CN(C)C(=O)/N=N/C(=O)N(C)C | 7.9µM* | 5% | 14µM* | -11% | 0% | -19%
CC1SCC(=NOCc2c(Cl)cccc2Cl)CS1 (stereo unspecified) | -9% | -6% | -2% | 2% | 3% | -12%
CCOc1ccc(CCNC(=O)c2ccc(-n3c(C)cc4c3CCC(C)C4)cc2)cc1OCC (stereo unspecified) | ? | -3% | -3% | . | 2% | -8%
CC(=O)c1sc(Nc2nc3cc4c(cc3s2)OCO4)nc1C | 3.2µM* | 0% | 0% | -13% | -2% | ?
CCOC(=O)Oc1ccc(C(=O)OCCCN(C)C)cc1OC | 12% | 5% | 4% | -8% | 0% | 13%
O=C(/C=C/c1ccc(Cl)c([N+](=O)[O-])c1)Nc1ccc(N2CCCC2)c(Cl)c1 | 1µM* | 7% | 6% | 0% | -2% | ?
